Experimental findings from PubChem BioAssay (NCATS) are described below.

Structures are written as SMILES. Results filed as inconclusive are left out. The source made the active and inactive calls. Unless noted, calls follow the shape of the full dose curve.

In test [1] the target is Glucocorticoid receptor (Homo sapiens) (UniProt P04150). The test can be described thus: qHTS assay for small molecule agonists of glucocorticoid receptor signaling (AID 588532; active = well fitted curve in the direction sought with a large enough effect in the signal ratio, with a control signal flat; the % refers to the signal ratio;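 also: 100% = dexamethasone at 0.1 µM and 0% = DMSO only wells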). The conditions noted are these: HeLa MMTV-bla, beta-lactamase ratio, agonist, 18 h; stronger effect = higher value; percent of dexamethasone control, DMSO zero. Summed up:
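Quantitative HTS using CellSensor MMTV-bla HeLa cells in charcoal/dextran-treated serum; compounds tested up to 92 uM. After 18 h at 37 C, CCF4 dye reported reporter induction.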
Background: Quantitative high-throughput screening tests each substance at several concentrations.

Test [2] has the same target. The experiment in a line: qHTS assay for small molecule antagonists of glucocorticoid receptor signaling (AID 588533; active = well fitted inhibition curve with a large enough effect in the signal ratio, with a control signal flat, not every such curve was filed as active; the % refers to the signal ratio;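 also: cells stimulated with 2 nM dexamethasone as agonist; % is scaled to controls: 0 for no effect and ±100 for the full control effect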). Conditions: HeLa MMTV-bla, GRE beta-lactamase ratio, antagonist mode, 18 h; series mostly up to 76.8 µM. Summed up:
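Antagonist-mode qHTS: compound titrations added to GRE-bla HeLa cells, then dexamethasone 2 nM final; 18 h, 37 C. CCF4 FRET fluorescence normalized to dexamethasone and DMSO; IC50 from Hill fit.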

Test [3] in a line: qHTS assay for small molecule antagonists of peroxisome proliferator-activated receptor delta signaling (AID 588535; active = well fitted inhibition curve with a large enough effect in the signal ratio, with a control signal flat, not every such curve was filed as active; the % refers to the signal ratio;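 as to max response: cells co-treated with a PPAR-delta agonist as stimulator during compound exposure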). Conditions: HEK293T PPARd-UAS-bla, beta-lactamase FRET ratio, 18 h; 460 nm channel. Summed up:
(§1)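 Antagonist-mode qHTS using GeneBLAzer PPAR-delta-UAS-bla HEK293T cells; compound exposure 18 hrs at 37 C over a titration. Ratiometric CCF4 fluorescence at 460/530 nm; concentration-response points fitted to the Hill equation.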

Test [4] deals with Peroxisome proliferator-activated receptor delta (Homo sapiens) (UniProt Q03181). Described as above. Conditions: HEK293T PPARd-UAS-bla, beta-lactamase FRET ratio, 18 h; series mostly up to 76.7 µM. The essentials: as §1
Peroxisome proliferator-activated receptor delta (Homo sapiens), sequence (Q03181 whole entry, looked up): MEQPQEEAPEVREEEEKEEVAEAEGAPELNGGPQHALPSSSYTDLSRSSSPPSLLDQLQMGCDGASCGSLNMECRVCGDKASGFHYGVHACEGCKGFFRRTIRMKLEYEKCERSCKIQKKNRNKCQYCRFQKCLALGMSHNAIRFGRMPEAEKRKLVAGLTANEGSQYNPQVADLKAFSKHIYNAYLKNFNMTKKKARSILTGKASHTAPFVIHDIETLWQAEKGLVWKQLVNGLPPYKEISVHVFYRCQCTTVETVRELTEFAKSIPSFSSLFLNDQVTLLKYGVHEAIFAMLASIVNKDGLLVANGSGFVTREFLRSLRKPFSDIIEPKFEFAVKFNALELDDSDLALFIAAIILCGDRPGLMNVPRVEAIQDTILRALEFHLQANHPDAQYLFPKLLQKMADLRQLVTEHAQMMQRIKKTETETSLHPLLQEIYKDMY
The target of test [5] is Peroxisome proliferator-activated receptor gamma (Homo sapiens) (UniProt P37231). The experiment in a line: qHTS assay for small molecule agonists of peroxisome proliferator-activated receptor gamma signaling (AID 588536; active = well fitted curve in the direction sought with a large enough effect in the signal ratio, with a control signal flat, not every such curve was filed as active; the % refers to the signal ratio;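 also: 0% = DMSO basal wells and 100% = rosiglitazone at 2 µM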). Conditions: HEK293 PPARg-UAS-bla, beta-lactamase ratio, 16 h, percent of rosiglitazone response, DMSO as zero; series mostly up to 76.7 µM. Summed up: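 Compound treatment: 16 h, 37 C, HEK293 GeneBLAzer cells. Detection: CCF4, 2 h RT. Values: Hill-fit EC50, efficacy as % of 2 uM rosiglitazone.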
Peroxisome proliferator-activated receptor gamma (Homo sapiens), sequence (P37231 whole entry, looked up): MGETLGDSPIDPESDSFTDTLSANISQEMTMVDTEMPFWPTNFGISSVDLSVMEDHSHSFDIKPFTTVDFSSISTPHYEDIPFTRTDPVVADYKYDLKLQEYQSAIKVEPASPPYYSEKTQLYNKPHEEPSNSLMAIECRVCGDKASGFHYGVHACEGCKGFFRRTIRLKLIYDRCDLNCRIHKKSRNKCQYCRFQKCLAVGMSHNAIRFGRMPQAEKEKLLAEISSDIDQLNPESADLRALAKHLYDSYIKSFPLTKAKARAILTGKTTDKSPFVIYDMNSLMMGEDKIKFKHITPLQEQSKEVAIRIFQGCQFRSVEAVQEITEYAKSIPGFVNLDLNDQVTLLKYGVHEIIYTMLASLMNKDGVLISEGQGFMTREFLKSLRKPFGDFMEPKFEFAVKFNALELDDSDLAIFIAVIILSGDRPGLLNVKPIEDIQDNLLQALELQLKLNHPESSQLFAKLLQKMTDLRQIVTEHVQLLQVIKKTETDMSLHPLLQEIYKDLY

Test [6] concerns the target Vitamin D3 receptor (Homo sapiens) (UniProt P11473). The test can be described thus: qHTS assay for small molecule antagonists of vitamin D receptor signaling (AID 588541).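 Also: receptor activated by calcitriol during compound treatment; % is scaled to controls: 0 for no effect and ±100 for the full control effect.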 Conditions: HEK293T VDR-UAS-bla, beta-lactamase ratio, antagonist mode; series mostly up to 76.7 µM. The essentials:
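Antagonist-mode beta-lactamase reporter assay: HEK293T VDR-UAS-bla cells were exposed to titrated compound alongside 1-alpha,25-dihydroxyvitamin D3 at 3 nM final for 16 h. Values were normalized to the 50 nM agonist control and DMSO basal, with IC50 and efficacy from Hill equation fits.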

Test [7] shares this target. The test can be described thus: qHTS assay for small molecule agonists of vitamin D receptor signaling (AID 588543).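 Also: 0% = DMSO basal and 100% = reference agonist control.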 The conditions noted are these: HEK293T VDR-UAS-bla, beta-lactamase ratio, 16 h; series mostly up to 76.8 µM. The essentials: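 GeneBLAzer VDR-UAS-bla HEK293T cells in 2% charcoal-stripped FBS medium were dosed with compound titrations for 16 h at 37 °C; CCF4 β-lactamase readout (405 nm ex, 460/530 nm em). EC50 and efficacy from Hill fits, normalized to 50 nM calcitriol (100%) and DMSO (0%).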

The target in test [8] is Thyroid hormone receptor beta (Homo sapiens) (UniProt P10828). The experiment in a line: qHTS assay for small molecule agonists of thyroid hormone receptor beta signaling (AID 588545).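 Also: 0% = DMSO only and 100% = 10 nM T3.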 Conditions: TR-UAS-bla GripTite HEK 293, beta-lactamase ratio, agonist mode, 18 h, percent of T3 response, DMSO as zero; series mostly up to 76.7 µM. The essentials:
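Compounds were tested as agonists in TR-UAS-bla-GripTite HEK 293 cells. After 18 hrs at 37 C, CCF4 substrate was added and fluorescence read after 2 hrs at room temperature.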

Test [9] can be described thus: qHTS assay for small molecule agonists of retinoid X receptor alpha signaling (AID 588544).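 As to activation: 0% = DMSO basal wells and 100% = reference agonist.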 Conditions: HEK293T RXRa-UAS-bla, beta-lactamase reporter, 18 h; 530 nm emission.
The target of test [10] is Retinoic acid receptor RXR-alpha (Homo sapiens) (UniProt P19793). The description is as above. Conditions: HEK293T RXRa-UAS-bla, beta-lactamase reporter, 18 h; series mostly up to 76.7 µM.
Retinoic acid receptor RXR-alpha (Homo sapiens), sequence (P19793 whole entry, looked up): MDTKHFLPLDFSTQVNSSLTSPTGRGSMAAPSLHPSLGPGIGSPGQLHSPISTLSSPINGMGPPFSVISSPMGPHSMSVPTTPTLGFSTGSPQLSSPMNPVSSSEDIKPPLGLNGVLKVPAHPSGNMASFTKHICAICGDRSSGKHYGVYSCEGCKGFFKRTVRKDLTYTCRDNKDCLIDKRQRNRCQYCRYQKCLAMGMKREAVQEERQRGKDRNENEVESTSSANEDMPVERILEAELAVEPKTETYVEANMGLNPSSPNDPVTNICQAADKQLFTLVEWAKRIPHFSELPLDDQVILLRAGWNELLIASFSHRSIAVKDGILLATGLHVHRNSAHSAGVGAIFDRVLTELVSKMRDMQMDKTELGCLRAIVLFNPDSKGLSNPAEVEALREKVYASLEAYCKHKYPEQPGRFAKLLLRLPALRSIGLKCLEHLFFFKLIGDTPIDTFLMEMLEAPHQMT
The target of test [11] is Estrogen receptor (Homo sapiens) (UniProt P03372). The test can be described thus: qHTS assay for small molecule antagonists of estrogen receptor alpha signaling (AID 588513; active = well fitted curve in the direction sought with a large enough effect in the signal ratio, with a control signal flat, not every such curve was filed as active; the % refers to the signal ratio; also: % is scaled to controls: 0 for no effect and ±100 for the full control effect). The conditions noted are these: ER-alpha-UAS-bla HEK293, beta-lactamase ratio, antagonist mode; series mostly up to 76.9 µM. Summed up: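 ER-alpha-UAS-bla GripTite HEK 293 cells in medium with 2% charcoal/dextran-treated FBS were preincubated 4 h at 37 C, dosed with compound (1:2 titration), stimulated with 0.5nM 17-beta-estradiol for 18 h, then read by CCF4 beta-lactamase fluorescence.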
Estrogen receptor (Homo sapiens), sequence (P03372 whole entry, looked up): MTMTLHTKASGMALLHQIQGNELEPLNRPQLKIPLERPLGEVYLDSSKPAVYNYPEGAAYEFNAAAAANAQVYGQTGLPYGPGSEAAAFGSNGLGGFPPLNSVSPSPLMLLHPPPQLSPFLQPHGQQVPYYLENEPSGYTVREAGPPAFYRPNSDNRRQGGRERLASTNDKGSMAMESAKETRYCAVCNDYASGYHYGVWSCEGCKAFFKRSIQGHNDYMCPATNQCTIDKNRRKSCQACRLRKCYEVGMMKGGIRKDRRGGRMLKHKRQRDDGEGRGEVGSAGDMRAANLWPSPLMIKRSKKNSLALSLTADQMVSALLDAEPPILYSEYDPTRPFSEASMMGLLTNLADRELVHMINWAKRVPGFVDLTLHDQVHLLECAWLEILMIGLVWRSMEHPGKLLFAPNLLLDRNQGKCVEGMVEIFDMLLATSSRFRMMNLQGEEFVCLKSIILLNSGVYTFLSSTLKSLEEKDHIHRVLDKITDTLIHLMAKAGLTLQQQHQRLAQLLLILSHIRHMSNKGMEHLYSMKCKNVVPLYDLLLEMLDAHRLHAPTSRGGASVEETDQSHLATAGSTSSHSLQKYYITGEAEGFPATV

Test [12] is described as follows: qHTS assay for small molecule antagonists of retinoid X receptor alpha signaling (AID 588546; active = well fitted inhibition curve with a large enough effect in the signal ratio, with a control signal flat, not every such curve was filed as active; the % refers to the signal ratio;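 also: cells stimulated with 9-cis-retinoic acid as agonist; % is scaled to controls: 0 for no effect and ±100 for the full control effect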). The conditions noted are these: HEK293T RXRa-UAS-bla, beta-lactamase ratio, antagonist mode; measured here: W530 green channel, cytotoxicity proxy. Summed up:
(§2)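 Beta-lactamase reporter inhibition, read as CCF4 fluorescence ratio (ex 405, em 460/530 nm) after 2 h at RT. HEK293T UAS-bla cells, 2500/well, were stimulated with 9-cis-RA at 500 or 100 nM final alongside test compound for 18 h at 37 C.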

In test [13] the target is Retinoic acid receptor RXR-alpha (Homo sapiens) (UniProt P19793). The test is described as above. Conditions: HEK293T RXRa-UAS-bla, beta-lactamase ratio, antagonist mode. Summed up: as §2
The target in test [14] is Bile acid receptor (Homo sapiens) (UniProt Q96RI1). The test can be described thus: qHTS assay for small molecule antagonists of farnesoid X receptor signaling (AID 588526). Also: % is scaled to controls: 0 for no effect and ±100 for the full control effect. Conditions: HEK293T FXR-UAS-bla, beta-lactamase ratio, antagonist mode; series mostly up to 76.7 µM. Summed up:
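Beta-lactamase reporter antagonist mode: HEK293T FXR-UAS-bla cells, titrated compound, CDCA stimulation, 16 h 37 C, CCF4 dye 2 h RT. Data normalized to CDCA 50 uM and DMSO; Hill-fit IC50.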

In test [15] the target is Ubiquitin carboxyl-terminal hydrolase 1 (Homo sapiens) (UniProt O94782). The test can be described thus: Inhibitors of USP1/UAF1: Pilot qHTS (AID 504865; active = well fitted inhibition curve with a large enough effect;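 also: rhodamine fluorescence freed from ubiquitin-rhodamine substrate followed over time; top concentration of the series differs between compounds; % is scaled to controls: 0 for no effect and ±100 for the full control effect; nearly all actives have a fitted effect of over 35% in size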). The conditions noted are these: purified USP1/UAF1, Ub-rhodamine cleavage fluorescence; series mostly up to 114 µM. The essentials:
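USP1/UAF1 complex (1nM) preincubated with compound 15 min at room temperature, then Ub-Rho substrate (150nM final) added. Fluorescence read kinetically at 480/540 nm, 6 reads every 60 seconds. Buffer: 50mM HEPES pH 7.8, 0.5mM EDTA, 0.1 mg/ml BSA, 1mM TCEP, 0.01% Tween-20.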

Test [16] concerns the target DNA dC->dU-editing enzyme APOBEC-3G (Homo sapiens) (UniProt Q9HC16). The test can be described thus: qHTS for inhibitors of Vif-A3G interactions: Validation (AID 588379; active = well fitted inhibition curve with a large enough effect; also: 0% is about no effect). The conditions noted are these: Vif-A3G protein interaction assay; series mostly up to 46.1 µM. The essentials:
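Yellow fluorescence (Ex 488, Em 500-530) of Vif-coexpressing HeLa A3G-eYFP cells, scanned by Acumen cytometer, reports blocked A3G degradation. Cells plated at 700/well overnight at 37 deg C before compound addition, then a further overnight compound incubation at 37 deg C.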

Glucocorticoid receptor (Homo sapiens), sequence (P04150 whole entry, looked up): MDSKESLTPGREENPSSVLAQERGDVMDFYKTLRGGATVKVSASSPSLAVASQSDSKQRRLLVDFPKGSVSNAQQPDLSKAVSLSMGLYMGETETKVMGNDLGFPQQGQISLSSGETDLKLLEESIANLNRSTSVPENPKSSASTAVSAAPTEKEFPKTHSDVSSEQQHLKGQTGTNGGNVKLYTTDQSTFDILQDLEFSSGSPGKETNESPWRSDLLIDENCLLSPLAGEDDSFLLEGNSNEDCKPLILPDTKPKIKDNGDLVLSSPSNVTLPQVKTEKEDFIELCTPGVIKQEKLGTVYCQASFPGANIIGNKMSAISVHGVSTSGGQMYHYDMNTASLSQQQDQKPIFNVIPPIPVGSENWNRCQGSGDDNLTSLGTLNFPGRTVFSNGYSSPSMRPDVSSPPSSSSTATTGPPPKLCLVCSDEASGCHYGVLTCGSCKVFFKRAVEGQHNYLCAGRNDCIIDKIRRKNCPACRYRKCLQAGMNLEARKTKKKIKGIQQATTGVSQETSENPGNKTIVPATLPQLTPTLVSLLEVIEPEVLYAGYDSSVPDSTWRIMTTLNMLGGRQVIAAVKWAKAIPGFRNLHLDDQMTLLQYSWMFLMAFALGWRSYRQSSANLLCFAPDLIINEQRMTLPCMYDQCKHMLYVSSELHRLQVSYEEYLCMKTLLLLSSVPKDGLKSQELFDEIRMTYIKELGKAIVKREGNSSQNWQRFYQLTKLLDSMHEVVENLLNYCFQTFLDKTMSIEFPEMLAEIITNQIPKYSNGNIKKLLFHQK
Vitamin D3 receptor (Homo sapiens), sequence (P11473 whole entry, looked up): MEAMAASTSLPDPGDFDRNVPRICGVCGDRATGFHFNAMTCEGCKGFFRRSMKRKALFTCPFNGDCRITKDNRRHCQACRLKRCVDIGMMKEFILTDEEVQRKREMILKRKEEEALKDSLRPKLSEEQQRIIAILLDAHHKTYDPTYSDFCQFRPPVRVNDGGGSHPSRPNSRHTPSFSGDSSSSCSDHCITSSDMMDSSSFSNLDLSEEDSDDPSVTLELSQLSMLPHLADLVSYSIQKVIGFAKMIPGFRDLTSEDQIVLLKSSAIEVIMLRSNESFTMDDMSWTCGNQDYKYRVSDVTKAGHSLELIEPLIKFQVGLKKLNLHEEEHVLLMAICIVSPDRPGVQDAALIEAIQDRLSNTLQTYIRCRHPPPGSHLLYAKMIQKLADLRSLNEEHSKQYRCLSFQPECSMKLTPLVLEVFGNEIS
Ubiquitin carboxyl-terminal hydrolase 1 (Homo sapiens), sequence (O94782 whole entry, looked up): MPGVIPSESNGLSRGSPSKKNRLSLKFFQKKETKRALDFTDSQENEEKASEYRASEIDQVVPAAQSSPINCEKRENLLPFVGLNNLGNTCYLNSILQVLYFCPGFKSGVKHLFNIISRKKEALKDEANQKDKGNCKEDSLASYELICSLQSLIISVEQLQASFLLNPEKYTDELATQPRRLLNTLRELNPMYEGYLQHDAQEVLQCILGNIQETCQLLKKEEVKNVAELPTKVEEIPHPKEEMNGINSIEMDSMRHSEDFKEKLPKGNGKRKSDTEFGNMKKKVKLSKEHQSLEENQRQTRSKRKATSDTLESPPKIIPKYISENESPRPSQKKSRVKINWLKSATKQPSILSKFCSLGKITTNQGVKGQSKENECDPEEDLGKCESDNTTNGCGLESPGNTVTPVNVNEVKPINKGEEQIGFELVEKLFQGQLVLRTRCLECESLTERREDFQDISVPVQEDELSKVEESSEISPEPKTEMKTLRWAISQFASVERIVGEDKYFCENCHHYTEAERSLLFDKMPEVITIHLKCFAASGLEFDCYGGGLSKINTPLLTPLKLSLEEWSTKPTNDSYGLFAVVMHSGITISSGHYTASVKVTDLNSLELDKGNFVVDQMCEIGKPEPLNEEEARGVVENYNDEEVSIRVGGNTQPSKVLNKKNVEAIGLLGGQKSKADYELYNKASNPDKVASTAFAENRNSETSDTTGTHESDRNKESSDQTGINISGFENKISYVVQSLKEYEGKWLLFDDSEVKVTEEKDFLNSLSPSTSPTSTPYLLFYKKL
Thyroid hormone receptor beta (Homo sapiens), sequence (P10828 whole entry, looked up): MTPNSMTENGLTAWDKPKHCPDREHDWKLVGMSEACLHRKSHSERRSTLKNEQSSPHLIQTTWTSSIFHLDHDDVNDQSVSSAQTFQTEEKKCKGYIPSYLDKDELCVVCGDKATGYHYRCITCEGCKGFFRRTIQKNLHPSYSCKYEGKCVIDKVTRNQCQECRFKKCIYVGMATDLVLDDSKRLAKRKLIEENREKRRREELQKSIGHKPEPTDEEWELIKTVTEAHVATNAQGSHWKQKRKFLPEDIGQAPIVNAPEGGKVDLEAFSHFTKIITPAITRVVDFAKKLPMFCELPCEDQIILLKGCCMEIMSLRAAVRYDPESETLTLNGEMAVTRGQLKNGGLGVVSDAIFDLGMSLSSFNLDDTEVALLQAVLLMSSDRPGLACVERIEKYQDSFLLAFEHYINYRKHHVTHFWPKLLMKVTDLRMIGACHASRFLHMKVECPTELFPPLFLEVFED
Bile acid receptor (Homo sapiens), sequence (Q96RI1 whole entry, looked up): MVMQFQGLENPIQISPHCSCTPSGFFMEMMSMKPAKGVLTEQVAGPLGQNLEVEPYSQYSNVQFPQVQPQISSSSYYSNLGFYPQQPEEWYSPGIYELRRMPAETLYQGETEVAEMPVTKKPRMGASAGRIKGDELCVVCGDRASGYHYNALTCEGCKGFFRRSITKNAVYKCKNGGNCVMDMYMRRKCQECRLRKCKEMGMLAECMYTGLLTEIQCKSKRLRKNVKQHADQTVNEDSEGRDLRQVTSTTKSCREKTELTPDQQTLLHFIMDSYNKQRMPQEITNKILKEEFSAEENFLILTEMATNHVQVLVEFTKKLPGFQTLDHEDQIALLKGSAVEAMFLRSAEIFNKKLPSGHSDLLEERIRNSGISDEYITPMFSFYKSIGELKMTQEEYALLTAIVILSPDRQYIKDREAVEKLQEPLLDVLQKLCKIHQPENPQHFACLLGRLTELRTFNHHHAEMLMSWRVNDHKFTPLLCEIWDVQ

As for `CC(C)CCCCCCc1ccc(O)cc1`, the activation in test [1] was -1.88% (inactive). The Potency result in test [2] is “inactive”. Moreover, the max response in test [3] is -43.1%. Besides, the outcome in test [4], in [5], in test [6], in test [7] and in test [8] was inactive.
Turning to `N[C@@H](Cc1cc(I)c(Oc2ccc(O)c(I)c2)c(I)c1)C(=O)O`, the activation in [1] is -18.8% (inactive). In test [2], the Potency entry was “inactive”. Further, the max response turned out to be 53.8% in test [3] and 1.66% in test [9]. For the same compound, the outcome in [4], in test [6], in test [7] and in [10] was inactive.
With `C[C@H](CCC(=O)O)[C@H]1CC[C@H]2[C@@H]3[C@H](O)C[C@@H]4C[C@H](O)CC[C@]4(C)[C@H]3C[C@H](O)[C@]12C`, the Potency entry in [11] and in test [2] was “inactive” in each case. In addition, the activation in test [1] is 0.114% (inactive). Moreover, the result in test [5] and in test [10] was inactive. Moreover, the figures for the max response in [9], in test [12] and in test [13] were 9.07%, 8.31% and -12.8% (inactive), respectively.
With `C=CC(C)(O)CC/C=C(\C)CCC=C(C)C` (configuration not stated), the result in test [14], in [4], in test [5], in test [10] and in test [8] was inactive. The activation in test [1] is 1.37% (inactive). Also, in test [2], the Potency entry is “inactive”. Further, the max response in [3] was 18.5%; in test [9], 4.32%; in test [12] it was -3.85%; in test [13] it was 13.1% (inactive).
Turning to `CC/C=C\C/C=C\C/C=C\CCCCCCCC(=O)O`, the Potency entry in [11] was “inactive”. Moreover, the outcome in test [14], in [6], in [7] and in test [8] was inactive. The max response in [12] is 8.56%; in test [13], -8.86% (inactive).
Consider `CO`, for which the Potency entry in test [15] was “inactive”. The max response in test [3] is -4.23%; in [9], -9.41%; in test [12] it was -6.65%; in test [13], -0.242% (inactive). Moreover, the result in test [4], in [5], in [6], in [7], in test [10] and in [8] was inactive.
In the case of `O=C1c2ccccc2C(=O)c2c1ccc(O)c2O`, the call in test [16] was inactive.
As to `O=C(OCc1ccccc1)c1ccc(O)cc1`, the Potency entry in [2] was “inactive”. Further, the outcome in test [5] and in [8] was inactive. Also, the results for the max response in test [12] and in [13] were -3.09% and -35.8% (inactive), respectively.
`NC(N)=O`: the Potency result in test [15] and in test [11] was “inactive” in each case. The outcome in test [5], in test [10] and in test [8] was inactive. Further, the max response was -18.6% in test [9], -4.99% in [12] and -5.2% (inactive) in test [13].
For `OC[C@H]1O[C@@](CO)(O[C@H]2O[C@H](CO)[C@@H](O)[C@H](O)[C@H]2O)[C@@H](O)[C@@H]1O`, the max response in [3] was -16.8%; in test [9] it was -0.27%; in [12], -3.43%; in test [13], 4.65% (inactive). In addition, the outcome in test [4], in test [5], in test [10] and in test [8] was inactive.
As to `O.O.O.O.O.O.O.O=S(=O)([O-])[O-].[Co+2]`, in test [15], the Potency entry was “inactive”. The result in [5], in test [10] and in test [8] was inactive. Besides, the max response in test [9] was 2.89%; in test [12], -11.7%; in [13], 6.5% (inactive).
As for `O=P(O)(O)O`, the result in test [14], in test [5], in [6], in test [7] and in test [10] was inactive. Moreover, the activation in [1] is -2.92% (inactive). Moreover, in test [2], the Potency entry is “inactive”. The figures for the max response in [9], in test [12] and in test [13] were -7.11%, 6.72% and 2.87% (inactive), respectively.
